In PubChem BioAssay (NCATS):
Results filed as inconclusive are left out. Calls of active or inactive are those of the source. Unless noted, the call rests on the fitted dose curve; in most records, active means well fitted curve in either direction with a large enough effect (not every such curve was filed as active); inconclusive means small, poorly fitted or top-dose-only effect, or another doubt; inactive means flat fitted curve, though single readings scatter.

Experiments:
[1] = target: Lysosomal acid glucosylceramidase (Homo sapiens) (UniProt P04062); test: Glucocerebrosidase-p2 (AID 348; in the data active means potency below about 10 µM; further: potency means the concentration at half of the fitted maximal effect); details: purified GBA, blue fluorogenic substrate, 40 min
How it was run: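 Compounds titrated from 0.6 nM upwards against 0.2 nM enzyme in pH 5.9 citric acid/KH2PO4, taurocholate, tween-20; blue fluorogenic substrate 80 uM, 40 min room temperature, stopped and read Ex 365/Em 440 for AC50.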

[2] = AP1 Signaling Pathway (AID 357); details: ME-180 AP-1-bla reporter, EGF-induced, beta-lactamase ratio, 5 h; at 7.69 µM (top of the series) unless noted; further: on the % scale 0 is the no-effect control and ±100 the full control effect
How it was run: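 Modulation of EGF-driven AP-1 transcription was assessed with a beta-lactamase reporter in ME-180 cells. Compound and EC50 EGF were co-incubated 5 hours at 37 °C before 2.5-hour CCF4 loading at room temperature and dual-emission reading.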

[3] = target: Cytochrome P450 1A2 (Homo sapiens) (UniProt P05177); test: p450-cyp1a2 (AID 410; calls by dose curve; further: potency means the concentration at half of the fitted maximal effect;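 on activity change, negative = inhibition: -100% = full effect of reference inhibitor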); details: recombinant CYP1A2, luciferin-ME demethylation, luminescence; series mostly up to 57 µM
How it was run: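 Human CYP1A2 (20nM) demethylated Luciferin-ME at its Km (100uM) in 100mM KPO4. After 10 min compound preincubation, NADPH regeneration ran the reaction 60 min at room temperature. Luciferin was read by luminescence, normalized to 57 uM furafylline.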

[4] = NFAT Signaling Pathway (AID 444); details: Jurkat NFAT-bla M1, carbachol, beta-lactamase ratio, 5 h; at 7.69 µM (top of the series) unless noted;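 further: carbachol stimulus at about its EC50 of 1 µM final; on the % scale 0 is the no-effect control and ±100 the full control effect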
How it was run: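 Jurkat cells carrying an NFAT-driven β-lactamase reporter and co-transfected muscarinic M1 receptor were treated with compound plus carbachol (1 uM final, an EC50 level) for 5 h at 37 °C. CCF4 loading followed for 1 h at RT; 460/530 nm ratio gave %activity.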

[5] = Stat Signaling Pathway (AID 446); details: ME-180 SIE beta-lactamase reporter, IL-6 stimulated, 5 h; at 7.69 µM (top of the series) unless noted;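 further: ME-180 cervical cancer cells given 40 pM IL-6 alongside compound; SIE-controlled beta-lactamase reporter measured as 460/530 nm FRET emission ratio; on the % scale 0 is the no-effect control and ±100 the full control effect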
How it was run: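 Screening format detects activators and inhibitors alike: ME-180 SIE-bla cells stimulated at 40 pM IL-6 for 5 hrs with compound, then dual-emission beta-lactamase read at 405 nm excitation.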

[6] = target: Glucocorticoid receptor (Homo sapiens) (UniProt P04150); test: GR-EFC Redistribution (AID 451; calls by dose curve; further: potency means the concentration at half of the fitted maximal effect); details: CHO-K1 GR-EFC translocation, beta-gal luminescence, 2 h
How it was run: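 CHO-K1 cells stably expressing nuclear-localized β-gal enzyme acceptor and GR fused C-terminally to the enzyme donor fragment; ligand-driven nuclear translocation restores β-gal by complementation. Compounds titrated up to 46 uM final, 2 h at 37 °C; luminescence read.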

[7] = target: Mitogen-activated protein kinase 10 (Mus musculus) (UniProt Q61831); test: JNK3 AlphaScreen Assay (AID 530); details: JNK3 lysate, c-Jun phosphorylation; series mostly up to 57.1 µM;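 further: kinase came from lysate of stimulated human HepG2 cells; signal reports phosphorylation of biotinylated GST-cJun 1-79 at Ser73 with 10 µM ATP; on the % scale 0 is the no-effect control and ±100 the full control effect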
How it was run: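 JNK3 came from HepG2 lysates pre-activated with IL-1beta and TNF-alpha and phosphorylated biotinylated GST-cJun (1-79) at 10 uM ATP, pH 7.6, room temperature. Compounds were titrated. AlphaScreen signal used anti-phospho-cJun (Ser73) antibody.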

[8] = target: Cytochrome P450 2C9 (Homo sapiens) (UniProt P11712); test: qHTS Assay for Inhibitors and Substrates of Cytochrome P450 2C9 (AID 883; active means well fitted curve in the direction sought with a large enough effect; an effect the other way counts as inactive or inconclusive; further: on the % scale 0 is the no-effect control and ±100 the full control effect; nearly all actives have a fitted effect of over 60% in size); details: recombinant CYP2C9, luciferin-H luminescence, 60 min; series mostly up to 57.1 µM
How it was run: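 CYP2C9 deoxyluciferin hydroxylation, 37C, 60 min with NADPH regeneration; 10nM enzyme, 100uM Luciferin-H (KM). Glo detection reagent stopped reaction; luminescence normalized to sulphaphenazole (57uM) full inhibition.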

[9] = qHTS Assay for Lipid Storage Modulators (AID 1519; calls by dose curve); details: Drosophila S3 cells, BODIPY lipid droplet/cell ratio, laser cytometry, cells loaded with oleic acid; for activity change, negative = inhibition: at 57.5 µM (top of the series)
How it was run: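 Cells seeded at 5,000 per well were treated with compounds over a concentration series and loaded with oleic acid (400 uM, as added). Lipid droplet fluorescence (488 nm excitation, 500-530 nm channel) was read by laser-scanning cytometry and normalized to 20 uM Triacsin C.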

[10] = Primary qHTS for small molecule stabilizers of the endoplasmic reticulum resident proteome: Secreted ER Calcium Modulated Protein (SERCaMP) assay (AID 1508630; active means well fitted curve in the direction sought with a large enough effect; an effect the other way counts as inactive or inconclusive; further: on the % scale 0 is the no-effect control and ±100 the full control effect); details: SH-SY5Y GLuc-SERCaMP (Gaussia luciferase released on ER calcium loss) secretion, thapsigargin, luminescence; series mostly up to 38.4 µM
How it was run: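 GLuc-SERCaMP-expressing SH-SY5Y cells, pretreated 16 h with compound, are challenged with thapsigargin to empty ER calcium stores; after 4 h, coelenterazine is added directly to the medium and luminescence is imaged.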

[11] = target: 3',5'-cyclic-AMP phosphodiesterase 4B (Homo sapiens) (UniProt Q07343); test: qHTS Assay for Inhibitors of PDE-IV (AID 607; active means well fitted activation curve with a large enough effect in the main read-out, with a control signal flat, not every such curve was filed as active; further: % of control where 0% means no effect); details: HEK293 ACTOne CNG channel cells, membrane potential fluorescence; series mostly up to 22.9 µM
How it was run: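 The readout is membrane depolarisation from a cAMP-sensing CNG channel, detected with a potential dye at ex 535/em 590. Cells were HEK293-derived (endogenous PDE-IV) at 1000 cells/well, titrated up to 22.9 uM final.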

[12] = target: Cytochrome P450 3A4 (Homo sapiens) (UniProt P08684); test: qHTS Assay for Activators of Cytochrome P450 3A4 (AID 885; active means well fitted curve in the direction sought with a large enough effect; an effect the other way counts as inactive or inconclusive; further: nearly all actives have a fitted effect of over 65% in size); details: recombinant CYP3A4, Luciferin-PPXE luminescence, 60 min; series mostly up to 57.1 µM
How it was run: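 Steps: enzyme/substrate mix dispensed; compound added, 10 min RT; NADPH regeneration solution added, 60 min RT; luciferin detection buffer stops reaction; 20 min later luminescence measured.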

[13] = target: Glucocorticoid receptor (Homo sapiens) (UniProt P04150); test: GR-GFP Redistribution (AID 450;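 active means compounds whose dose series gives a full or clear partial fitted curve of increased nuclear translocation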; further: potency means the concentration at half of the fitted maximal effect); details: U2OS GR-GFP nuclear translocation, laser cytometry, 2 h
[14] = Confirmation and Secondary Assay for Modulators of Hemoglobin Beta Chain Splicing at IVS2 654 locus (AID 910; active means well fitted curve in the direction sought with a large enough effect; an effect the other way counts as inactive or inconclusive;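 further: per-well total GFP intensity by laser scanning cytometry after 2-day treatment; % of control where 0% means no effect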); details: HeLa EGFP-654 splicing reporter, GFP fluorescence, 48 h; series mostly up to 38.3 µM
How it was run: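 HeLa cells stably carrying EGFP interrupted by mutant beta-globin IVS2-654 intron (CMV-driven) were treated with compound for 2 days at 37C; corrected splicing was scored as total peak GFP intensity per well (488 nm excitation, 500-520 nm emission).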

[15] = qHTS Assay for Identification of Small Molecule Agonists for Hypoxia Response Element Signaling Pathway (AID 914; active means well fitted activation curve with a large enough effect in the signal ratio, with a control signal flat, not every such curve was filed as active; the % refers to the signal ratio; further: potency means the concentration at half of the fitted maximal effect; on activation: % of control where 0% means no effect); details: ME-180 (cervical carcinoma) HRE-bla reporter, beta-lactamase ratio, CoCl2, 17 h; activation: stronger effect = higher value
How it was run: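 AC50 values come from titration-series %Activity, taken as the 460/530nm ratio of CCF4 fluorescence (excitation 405nm). CellSensor HRE-bla ME-180 cells were treated 17 hours at 37 C with compound plus an EC50 level of CoCl2.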

[16] = Confirmation and Secondary Assay for Modulators of Hemoglobin Beta Chain Splicing at IVS2 705 locus (AID 930; active means well fitted curve in the direction sought with a large enough effect; an effect the other way counts as inactive or inconclusive;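 further: HeLa cells stably expressing the EGFP-705 splicing reporter; % of control where 0% means no effect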); details: HeLa EGFP-705 splicing reporter, GFP fluorescence, 48 h; series mostly up to 38.3 µM
How it was run: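 Restored EGFP fluorescence after 2-day compound exposure reports splicing correction in IVS2-705 EGFP reporter HeLa cells; positive control was 500 nM splice-blocking PNA oligo. Signal measured as well total peak GFP intensity (488 nm excitation).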

[17] = target: Ubiquitin carboxyl-terminal hydrolase 1 (Homo sapiens) (UniProt O94782); test: Inhibitors of USP1/UAF1: Pilot qHTS (AID 504865; active means well fitted curve in the direction sought with a large enough effect; an effect the other way counts as inactive or inconclusive;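 further: rhodamine fluorescence freed from ubiquitin-rhodamine substrate followed over time; top concentration of the series differs between compounds; on the % scale 0 is the no-effect control and ±100 the full control effect; nearly all actives have a fitted effect of over 35% in size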); details: purified USP1/UAF1, Ub-rhodamine cleavage fluorescence; series mostly up to 54.9 µM
How it was run: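 1nM USP1/UAF1 + cpd, 15 min RT; start w/ Ub-Rho 150nM final; kinetic FL 480/540 nm, 6 reads q60 s. Buffer 50mM HEPES pH 7.8, 0.5mM EDTA, 1mM TCEP, 0.01% Tween-20, 0.1 mg/ml BSA.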

[18] = target: Cytochrome P450 2C19 (Homo sapiens) (UniProt P33261); test: qHTS Assay for Inhibitors and Substrates of Cytochrome P450 2C19 (AID 899; active means well fitted curve in the direction sought with a large enough effect; an effect the other way counts as inactive or inconclusive; further: on the % scale 0 is the no-effect control and ±100 the full control effect; nearly all actives have a fitted effect of over 60% in size); details: recombinant CYP2C19, luciferin-H EGE luminescence; series mostly up to 57.1 µM
How it was run: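 In 50mM KPO4, the reaction held 5nM enzyme and KM-level (10uM) Luciferin-H EGE; it ran 60 min at 37C after NADPH regeneration and a 10 min compound preincubation. Luminescence values were scaled to 57uM ketoconazole as complete inhibition.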

[19] = target: Cytochrome P450 3A4 (Homo sapiens) (UniProt P08684); test: qHTS Assay for Inhibitors and Substrates of Cytochrome P450 3A4 (AID 884; active means well fitted curve in the direction sought with a large enough effect; an effect the other way counts as inactive or inconclusive; further: potency means the concentration at half of the fitted maximal effect; nearly all actives have a fitted effect of over 50% in size); details: recombinant CYP3A4, Luciferin-PPXE luminescence; series mostly up to 57.1 µM
How it was run: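 20 nM human CYP3A4 with 25 uM Luciferin-PPXE (at KM) in 200 mM KPO4, preincubated 10 min with compound; NADPH regeneration started a 60 min RT reaction. Luciferin detected by luminescence, normalized to 57 uM ketoconazole as full inhibition.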

[20] = measured here: cell count channel max response
[21] = measured here: lipid channel max response

Cytochrome P450 3A4 (Homo sapiens), sequence (P08684 whole entry, looked up): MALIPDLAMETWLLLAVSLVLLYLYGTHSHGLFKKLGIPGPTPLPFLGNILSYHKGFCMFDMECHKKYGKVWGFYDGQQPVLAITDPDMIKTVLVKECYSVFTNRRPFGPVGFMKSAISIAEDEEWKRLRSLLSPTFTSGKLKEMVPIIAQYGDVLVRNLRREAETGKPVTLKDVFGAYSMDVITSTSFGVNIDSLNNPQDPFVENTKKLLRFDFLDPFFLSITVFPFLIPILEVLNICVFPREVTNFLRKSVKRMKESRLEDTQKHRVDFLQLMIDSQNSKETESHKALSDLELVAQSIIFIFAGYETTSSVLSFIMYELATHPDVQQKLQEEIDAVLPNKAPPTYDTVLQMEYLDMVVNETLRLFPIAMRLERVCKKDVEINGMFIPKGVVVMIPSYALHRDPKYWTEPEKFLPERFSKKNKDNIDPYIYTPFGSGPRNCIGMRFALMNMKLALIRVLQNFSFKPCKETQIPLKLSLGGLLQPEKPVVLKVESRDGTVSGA
3',5'-cyclic-AMP phosphodiesterase 4B (Homo sapiens), sequence (Q07343 whole entry, looked up): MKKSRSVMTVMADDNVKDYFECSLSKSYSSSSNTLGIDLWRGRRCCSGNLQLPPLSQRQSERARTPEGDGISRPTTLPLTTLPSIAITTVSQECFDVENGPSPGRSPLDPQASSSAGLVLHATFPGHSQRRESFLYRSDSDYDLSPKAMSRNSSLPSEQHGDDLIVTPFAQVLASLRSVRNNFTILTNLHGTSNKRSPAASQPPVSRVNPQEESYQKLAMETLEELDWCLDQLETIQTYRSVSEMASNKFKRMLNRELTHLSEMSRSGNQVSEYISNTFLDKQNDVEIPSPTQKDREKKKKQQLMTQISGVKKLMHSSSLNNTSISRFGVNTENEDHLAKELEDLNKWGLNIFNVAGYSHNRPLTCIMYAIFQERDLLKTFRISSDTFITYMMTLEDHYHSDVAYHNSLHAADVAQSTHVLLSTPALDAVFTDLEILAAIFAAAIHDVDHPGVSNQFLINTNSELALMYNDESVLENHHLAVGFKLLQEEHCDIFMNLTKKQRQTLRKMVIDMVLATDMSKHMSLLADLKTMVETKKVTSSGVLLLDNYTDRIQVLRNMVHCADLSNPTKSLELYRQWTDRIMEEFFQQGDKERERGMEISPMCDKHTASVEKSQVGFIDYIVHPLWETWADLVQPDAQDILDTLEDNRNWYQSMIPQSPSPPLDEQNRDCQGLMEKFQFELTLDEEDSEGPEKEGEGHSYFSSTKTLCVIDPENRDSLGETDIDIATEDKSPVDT
Glucocorticoid receptor (Homo sapiens), sequence (P04150 whole entry, looked up, the tested form may be a part): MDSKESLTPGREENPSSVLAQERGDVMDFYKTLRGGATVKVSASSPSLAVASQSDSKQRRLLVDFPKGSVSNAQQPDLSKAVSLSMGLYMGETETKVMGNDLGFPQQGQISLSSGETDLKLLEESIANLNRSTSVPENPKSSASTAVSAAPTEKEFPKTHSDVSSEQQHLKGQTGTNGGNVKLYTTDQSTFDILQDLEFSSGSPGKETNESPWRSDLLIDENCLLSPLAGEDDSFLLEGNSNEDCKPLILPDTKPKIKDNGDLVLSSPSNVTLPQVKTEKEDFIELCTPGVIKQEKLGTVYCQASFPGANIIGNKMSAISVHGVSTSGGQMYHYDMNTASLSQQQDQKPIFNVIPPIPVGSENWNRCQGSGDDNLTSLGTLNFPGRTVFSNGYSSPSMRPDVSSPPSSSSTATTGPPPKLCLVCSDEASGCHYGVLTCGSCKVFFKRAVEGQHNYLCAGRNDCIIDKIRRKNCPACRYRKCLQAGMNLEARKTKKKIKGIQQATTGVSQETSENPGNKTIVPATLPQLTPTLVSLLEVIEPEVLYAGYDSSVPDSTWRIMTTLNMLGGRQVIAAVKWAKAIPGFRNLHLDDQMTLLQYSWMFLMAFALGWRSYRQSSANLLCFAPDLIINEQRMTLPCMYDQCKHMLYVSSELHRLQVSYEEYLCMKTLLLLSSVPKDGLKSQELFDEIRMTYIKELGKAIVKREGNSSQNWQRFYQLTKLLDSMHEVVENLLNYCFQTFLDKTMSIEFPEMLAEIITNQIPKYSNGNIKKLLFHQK
Lysosomal acid glucosylceramidase (Homo sapiens), sequence (P04062 whole entry, looked up): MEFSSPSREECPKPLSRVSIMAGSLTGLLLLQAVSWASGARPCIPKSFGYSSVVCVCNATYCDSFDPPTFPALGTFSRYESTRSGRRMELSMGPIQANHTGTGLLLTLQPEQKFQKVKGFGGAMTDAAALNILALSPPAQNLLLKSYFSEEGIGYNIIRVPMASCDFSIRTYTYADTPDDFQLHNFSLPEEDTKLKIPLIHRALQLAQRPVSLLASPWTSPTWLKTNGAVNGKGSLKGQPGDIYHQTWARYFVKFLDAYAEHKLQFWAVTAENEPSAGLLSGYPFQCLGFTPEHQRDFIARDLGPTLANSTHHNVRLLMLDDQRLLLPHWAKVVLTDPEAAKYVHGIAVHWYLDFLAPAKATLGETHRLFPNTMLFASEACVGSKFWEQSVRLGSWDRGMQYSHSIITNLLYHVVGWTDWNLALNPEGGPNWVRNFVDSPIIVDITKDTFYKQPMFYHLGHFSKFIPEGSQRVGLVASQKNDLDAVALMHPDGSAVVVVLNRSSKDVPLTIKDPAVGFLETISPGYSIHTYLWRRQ
Cytochrome P450 1A2 (Homo sapiens), sequence (P05177 whole entry, looked up): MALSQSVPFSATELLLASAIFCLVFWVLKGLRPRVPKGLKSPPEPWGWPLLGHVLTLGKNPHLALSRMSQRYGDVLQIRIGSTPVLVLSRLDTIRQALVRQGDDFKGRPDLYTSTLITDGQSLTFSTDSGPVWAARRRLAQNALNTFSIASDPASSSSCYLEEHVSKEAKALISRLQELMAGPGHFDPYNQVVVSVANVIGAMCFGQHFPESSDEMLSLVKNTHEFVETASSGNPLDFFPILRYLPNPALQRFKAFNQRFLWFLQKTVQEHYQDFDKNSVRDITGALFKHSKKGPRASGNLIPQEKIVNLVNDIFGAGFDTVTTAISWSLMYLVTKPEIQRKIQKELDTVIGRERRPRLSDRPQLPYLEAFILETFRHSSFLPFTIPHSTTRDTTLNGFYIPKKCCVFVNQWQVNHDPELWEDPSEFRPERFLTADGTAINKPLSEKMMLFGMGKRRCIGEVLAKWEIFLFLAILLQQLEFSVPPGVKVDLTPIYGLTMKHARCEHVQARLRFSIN
Cytochrome P450 2C9 (Homo sapiens), sequence (P11712 whole entry, looked up): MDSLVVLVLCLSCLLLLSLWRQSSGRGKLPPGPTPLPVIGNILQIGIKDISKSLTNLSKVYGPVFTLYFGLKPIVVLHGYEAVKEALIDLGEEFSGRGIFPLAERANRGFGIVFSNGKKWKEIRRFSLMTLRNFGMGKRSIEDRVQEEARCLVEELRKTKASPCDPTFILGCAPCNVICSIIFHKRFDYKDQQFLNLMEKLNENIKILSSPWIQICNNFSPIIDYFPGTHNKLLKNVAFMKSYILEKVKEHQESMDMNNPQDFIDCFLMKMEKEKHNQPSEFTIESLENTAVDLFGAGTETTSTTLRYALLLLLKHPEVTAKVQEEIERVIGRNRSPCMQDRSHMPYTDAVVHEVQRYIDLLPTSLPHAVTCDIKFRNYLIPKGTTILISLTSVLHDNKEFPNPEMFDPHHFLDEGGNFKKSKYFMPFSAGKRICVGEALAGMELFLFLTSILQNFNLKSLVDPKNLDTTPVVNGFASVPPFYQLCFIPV
Ubiquitin carboxyl-terminal hydrolase 1 (Homo sapiens), sequence (O94782 whole entry, looked up): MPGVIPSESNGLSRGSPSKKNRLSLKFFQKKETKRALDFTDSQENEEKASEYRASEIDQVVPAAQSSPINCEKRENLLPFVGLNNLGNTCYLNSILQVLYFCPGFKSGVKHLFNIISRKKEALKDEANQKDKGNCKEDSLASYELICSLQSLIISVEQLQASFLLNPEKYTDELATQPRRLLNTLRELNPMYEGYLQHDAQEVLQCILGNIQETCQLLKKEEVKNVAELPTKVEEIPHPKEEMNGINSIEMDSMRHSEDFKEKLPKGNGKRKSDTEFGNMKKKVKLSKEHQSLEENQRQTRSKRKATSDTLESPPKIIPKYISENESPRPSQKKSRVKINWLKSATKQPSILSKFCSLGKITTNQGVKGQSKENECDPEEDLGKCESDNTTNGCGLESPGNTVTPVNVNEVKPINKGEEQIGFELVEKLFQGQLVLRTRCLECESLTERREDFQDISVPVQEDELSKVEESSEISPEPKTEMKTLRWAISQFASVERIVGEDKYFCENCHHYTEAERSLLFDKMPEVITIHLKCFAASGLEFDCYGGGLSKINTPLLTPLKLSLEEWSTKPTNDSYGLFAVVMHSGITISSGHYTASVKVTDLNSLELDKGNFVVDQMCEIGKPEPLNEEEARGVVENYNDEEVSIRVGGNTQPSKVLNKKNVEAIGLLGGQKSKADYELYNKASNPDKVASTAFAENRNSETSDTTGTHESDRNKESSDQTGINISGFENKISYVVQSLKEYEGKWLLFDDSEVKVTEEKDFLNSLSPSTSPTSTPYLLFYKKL
Cytochrome P450 2C19 (Homo sapiens), sequence (P33261 whole entry, looked up): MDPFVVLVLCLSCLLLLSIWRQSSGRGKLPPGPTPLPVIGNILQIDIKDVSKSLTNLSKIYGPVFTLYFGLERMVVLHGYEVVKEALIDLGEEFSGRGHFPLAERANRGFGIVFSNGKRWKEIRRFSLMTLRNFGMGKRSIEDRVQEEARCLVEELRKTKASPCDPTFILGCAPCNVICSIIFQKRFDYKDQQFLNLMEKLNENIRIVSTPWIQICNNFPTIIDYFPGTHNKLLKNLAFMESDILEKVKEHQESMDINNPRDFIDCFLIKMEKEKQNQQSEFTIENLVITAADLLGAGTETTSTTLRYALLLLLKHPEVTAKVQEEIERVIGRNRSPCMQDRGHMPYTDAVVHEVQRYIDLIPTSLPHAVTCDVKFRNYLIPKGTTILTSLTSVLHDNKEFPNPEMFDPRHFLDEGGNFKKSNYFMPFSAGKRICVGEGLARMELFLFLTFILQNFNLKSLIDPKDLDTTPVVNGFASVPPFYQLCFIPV

CN(C)c1ncc2ncc(=O)n(CCC#N)c2n1
25.3%: max response [9, 20]
active: Potency [3] 12.6 µM
inactive: Potency [1] > 11.4 µM | activity change, negative = inhibition [2] -12.7% | activity change, negative = inhibition [4] 3.55% | activity, negative = inhibition [5] -2.2% | Potency [6] > 46 µM | outcome [7] | Potency [8] | activity change, negative = inhibition [9] 2.4% | Potency [10]
29.8%: max response [9, 21]

O=C(c1cccc(F)c1)N1CCC2(CCCN(c3ncccn3)C2)CC1
inactive: Potency [1] > 11.4 µM | activity change, negative = inhibition [2] 4.38% | activity, negative = inhibition [5] -4.43% | Potency [6] > 46 µM | outcome [7] | activity change, negative = inhibition [9] 3.73% | Potency [10]
1%: max response [9, 20]
9.03%: max response [9, 21]
active: Potency [3] 25.1 µM

CC(C)NC(=O)N1CCCC2(CCN(C(=O)c3ccncc3)CC2)C1
inactive: Potency [1] > 11.4 µM | activity change, negative = inhibition [2] -8.19% | Potency [3] | activity, negative = inhibition [5] -5.11% | Potency [6] > 46 µM | outcome [7] | Potency [11] | Potency [12] | activity change, negative = inhibition [9] 3.7% | Potency [10]
13.8%: max response [9, 20]
22%: max response [9, 21]

CNc1ncncc1-c1ccccc1OC
active: Potency [3] 1.58 µM
8.32%: max response [9, 20]
13.5%: max response [9, 21]
inactive: Potency [1] > 11.4 µM | activity change, negative = inhibition [2] -10.6% | activity, negative = inhibition [5] 6.99% | Potency [13] > 46 µM | Potency [6] > 46 µM | outcome [7] | Potency [11] | Potency [12] | outcome [14] | activation [15] 5.66% | outcome [16] | activity change, negative = inhibition [9] 5.61% | Potency [17] | Potency [10]

Cn1cc(-c2nc3cnc(Oc4cccc(Cl)c4)nc3n(CCC#N)c2=O)c2ccccc21
6.76%: max response [9, 20]
0.937%: max response [9, 21]
active: Potency [3] 2.51 µM | Potency [15] 1.58 µM
inactive: Potency [1] > 11.4 µM | activity change, negative = inhibition [2] 0.05% | Potency [13] > 9.22 µM | Potency [6] > 46 µM | Potency [11] | Potency [8] | Potency [12] | activity change, negative = inhibition [9] -7.95% | Potency [10]

COC(=O)N1CCC[C@@]2(CCN(c3ccccn3)C2)C1
active: Potency [3] 15.8 µM
2.62%: max response [9, 20]
inactive: Potency [1] > 11.4 µM | activity change, negative = inhibition [2] -6.02% | activity, negative = inhibition [5] 7.71% | Potency [6] > 46 µM | outcome [7] | Potency [11] | activity change, negative = inhibition [9] 5.17% | Potency [10]
11%: max response [9, 21]

N#CCCn1c(=O)cnc2cnc(N3CCOCC3)nc21
inactive: activity change, negative = inhibition [2] -13.7% | activity change, negative = inhibition [4] -0.169% | activity, negative = inhibition [5] 19.5% | Potency [13] > 9.22 µM | outcome [7] | Potency [18] | activity change, negative = inhibition [9] 6.47% | Potency [10]
18.1%: max response [9, 20]
23.1%: max response [9, 21]
active: Potency [3] 10 µM

Cc1cccc(CNc2ncncc2-c2cccc(C#N)c2)c1
active: Potency [3] 2.51 µM | Potency [19] 199 nM
inactive: activity change, negative = inhibition [2] 0.377% | activity change, negative = inhibition [4] -8.33% | activity, negative = inhibition [5] 14.8% | Potency [13] > 46 µM | Potency [6] > 46 µM | outcome [7] | Potency [11] | Potency [12] | outcome [14] | outcome [16] | activity change, negative = inhibition [9] 4.89% | Potency [10]
15.9%: max response [9, 21]
9.06%: max response [9, 20]
